Experimental data reported in PubChem BioAssay (NCATS).
Where “and” joins values, the source holds several entries; their conditions need not be identical. Equal entries are not always repeated. Records with an inconclusive call do not appear. Calls of active or inactive are those of the source. Unless noted, calls come from the whole dose curve.

Assays:
[1] = Cell Viability - BJ (AID 421); conditions: BJ fibroblast viability, qHTS;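 note: potency is the fitted concentration of half-maximal effect; cells exposed to compound for 40 hours at 37 °C before readout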
Method in brief: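 Luminescent ATP signal (CellTiter-Glo, 20 min at room temperature) served as the read-out of viable BJ cells after 40 hours of compound treatment. Responses were scaled between DMSO and 100 uM tamoxifen, and AC50 values were obtained by Hill modeling.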

[2] = Cell Viability - Jurkat (AID 426;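 active = dose-dependent loss of cell ATP signal giving a full or clear fitted curve, ranked by lower potency value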;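 note: potency is the fitted concentration of half-maximal effect; cells exposed to compound for 40 hours at 37 °C before ATP read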); conditions: qHTS
Method in brief: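 qHTS, 1536-well; Jurkat E6-1, 5000 cells/well, complete medium; cpd 40 hr, 37 °C; CellTiter-Glo 20 min RT; luminescence. AC50 by Hill fit.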

[3] = Cell Viability - Hek293 (AID 427;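 active = compounds whose dose-response curve shows a full or clear partial loss of cell viability, called from curve shape rather than a numeric limit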;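 note: potency is the fitted concentration of half-maximal effect; cells exposed to compound for 40 hours at 37 °C before reading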); conditions: qHTS
Method in brief: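 Luminescent ATP read-out (CellTiter-Glo, 20 min RT) after 40 hr compound exposure at 37 °C in complete medium. Signal normalized to DMSO (basal) and 100 uM tamoxifen (100% inhibition); concentration-response fitted with the standard Hill equation to give AC50.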

[4] = Cell Viability - HepG2 (AID 433); conditions: qHTS;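 note: potency is the fitted concentration of half-maximal effect; potency for ATP loss meaning cytotoxicity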
Method in brief: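 Cytotoxicity read as ATP loss (CellTiter-Glo luminescence) after 40 hr compound exposure of HepG2, 1500 cells/well, 37 °C. AC50 by Hill equation; 0% set by DMSO, 100% inhibition by 100 uM tamoxifen.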

[5] = Cell Viability - MRC5 (AID 434); conditions: MRC5 lung fibroblast viability, qHTS;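 note: potency is the fitted concentration of half-maximal effect; cells exposed to compound for 40 hours at 37 °C; potency reflects cytotoxicity seen as loss of intracellular ATP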
Method in brief: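 MRC5 normal human lung fibroblasts (1500/well) were treated with compounds for 40 hr at 37 °C in complete medium, and viable cells were measured as intracellular ATP by CellTiter-Glo luminescence. AC50 came from Hill fits, normalized to DMSO and 100 uM tamoxifen.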

[6] = Cell Viability - SK-N-SH (AID 435); conditions: SK-N-SH neuroblastoma cell viability qHTS; note: potency is the fitted concentration of half-maximal effect
Method in brief: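 qHTS cytotoxicity: CellTiter-Glo ATP luminescence after 40 h compound exposure of human neuroblastoma SK-N-SH cells at 37 °C. AC50 derived by Hill-equation fitting, with DMSO as basal and 100 uM tamoxifen as full inhibition.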

[7] = molecular target: Cytochrome P450 1A2 (Homo sapiens) (UniProt P05177); experiment: p450-cyp1a2 (AID 410); note: potency is the fitted concentration of half-maximal effect
Method in brief: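 Luminescent readout of luciferin formed from Luciferin-ME by human CYP1A2; data normalized against complete inhibition by 57 uM furafylline. Enzyme 20nM, substrate 100uM at Km, 100mM KPO4 buffer, 60 min reaction at room temperature.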

[8] = AP1 Signaling Pathway (AID 357; active = well fitted curve in either direction with a large enough effect, not every such curve was filed as active;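 note: ME-180 reporter cells stimulated with EGF at its EC50 level; % is set by controls: 0 for no effect and ±100 for the full control effect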); conditions: ME-180 (cervical carcinoma) AP-1-bla reporter, EGF-induced, beta-lactamase ratio, 5 h; at 17.2 µM (top of the series) unless noted
Method in brief: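 First, ME-180 AP-1-bla cells were cultured overnight at 37 °C in low-serum Opti-MEM. Next, titrated compounds with EC50 EGF were incubated 5 hours. Finally, CCF4 was added for 2.5 hours and the 460/530 nm ratio recorded.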

[9] = NFAT Signaling Pathway (AID 444; active = well fitted curve in either direction with a large enough effect, not every such curve was filed as active;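 note: carbachol stimulus at about its EC50 of 1 µM final; % is set by controls: 0 for no effect and ±100 for the full control effect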); conditions: Jurkat NFAT-bla M1, carbachol, beta-lactamase ratio, 5 h; at 17.2 µM (top of the series)
Method in brief: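 Jurkat cells carrying an NFAT-driven β-lactamase reporter and co-transfected muscarinic M1 receptor were treated with compound plus carbachol (1 uM final, an EC50 level) for 5 h at 37 °C. CCF4 loading followed for 1 h at RT; 460/530 nm ratio gave %activity.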

Sequence of Cytochrome P450 1A2 (Homo sapiens) (P05177 whole entry, looked up): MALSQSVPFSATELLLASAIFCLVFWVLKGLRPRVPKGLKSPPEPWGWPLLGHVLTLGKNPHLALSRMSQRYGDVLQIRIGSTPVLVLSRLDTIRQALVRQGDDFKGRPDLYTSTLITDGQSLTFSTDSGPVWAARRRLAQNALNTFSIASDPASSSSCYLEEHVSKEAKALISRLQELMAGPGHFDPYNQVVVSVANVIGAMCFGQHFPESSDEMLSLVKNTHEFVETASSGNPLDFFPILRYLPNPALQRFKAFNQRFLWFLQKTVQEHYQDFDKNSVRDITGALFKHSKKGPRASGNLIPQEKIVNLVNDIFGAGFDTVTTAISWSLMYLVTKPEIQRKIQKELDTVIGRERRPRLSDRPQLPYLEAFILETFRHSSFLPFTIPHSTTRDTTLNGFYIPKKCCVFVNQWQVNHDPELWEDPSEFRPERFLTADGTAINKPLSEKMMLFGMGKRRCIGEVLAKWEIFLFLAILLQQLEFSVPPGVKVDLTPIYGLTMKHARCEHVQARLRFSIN

CC(C)(c1ccc(O)cc1)c1ccc(O)cc1
inactive: Potency [1] > 92 µM | Potency [2] > 92 µM | Potency [3] > 92 µM | Potency [4] > 92 µM | Potency [5] > 92 µM | Potency [6] > 92 µM

Nc1c2ccccc2nc2ccccc12
active: Potency [2] 31.9 µM | Potency [5] 38.2 µM | Potency [6] 40.5 µM

Brc1ccccc1-c1ccccc1
inactive: Potency [1] > 92 µM | Potency [2] > 92 µM | Potency [3] > 92 µM | Potency [4] > 92 µM | Potency [5] > 92 µM | Potency [6] > 92 µM

CC(=O)OC/C=C(C)/C=C/C=C(C)/C=C/C1=C(C)CCCC1(C)C
inactive: Potency [1] > 92 µM | Potency [3] > 92 µM | Potency [4] > 92 µM | Potency [5] > 92 µM
active: Potency [2] 63.9 µM

CC(C)C(C)(C)C(C)(C)C(C)(C)S
inactive: Potency [1] > 92 µM | Potency [2] > 92 µM | Potency [3] > 92 µM | Potency [4] > 92 µM | Potency [5] > 92 µM | Potency [6] > 92 µM

CCCCCCCCCCCCCCCC[n+]1ccccc1
active: Potency [1] 55.8 µM | Potency [2] 19.2 µM | Potency [3] 54.4 µM | Potency [4] 32.8 µM | Potency [5] 29.8 µM | Potency [6] 28.7 µM

Cn1cnc2c(NCc3ccccc3)nc(NCCO)nc21
active: Potency [7] 7.94 µM and 5.01 µM

Oc1ccccc1
inactive: Potency [1] > 92 µM | Potency [2] > 92 µM | Potency [3] > 92 µM | Potency [4] > 92 µM | Potency [5] > 92 µM | Potency [6] > 92 µM

O=C(c1ccccc1)c1ccccc1
inactive: Potency [1] > 92 µM | Potency [2] > 92 µM | Potency [3] > 92 µM | Potency [4] > 92 µM | Potency [5] > 92 µM | Potency [6] > 92 µM

O=C(NO)c1ccccc1
inactive: Potency [1] > 92 µM | Potency [3] > 92 µM | Potency [4] > 92 µM | Potency [5] > 92 µM | Potency [6] > 92 µM

CC(C)(C)c1ccc(O)c(O)c1
active: Potency [2] 49.4 µM | Potency [6] 54.4 µM
inactive: Potency [1] > 92 µM | Potency [4] > 92 µM | Potency [5] > 92 µM

O=C(O)c1ccccc1S
inactive: activity change, negative = inhibition [8] -3.14% | activity change, negative = inhibition [9] 24.8%

O=C(Oc1ccccc1)c1ccccc1O
inactive: Potency [1] > 92 µM | Potency [2] > 92 µM | Potency [3] > 92 µM | Potency [4] > 92 µM | Potency [5] > 92 µM | Potency [6] > 92 µM

c1ccc2occc2c1
inactive: Potency [1] > 92 µM | Potency [2] > 92 µM | Potency [3] > 92 µM | Potency [4] > 92 µM | Potency [5] > 92 µM | Potency [6] > 92 µM

C1=CC2C3C=CC(C3)C2C1 (stereo unspecified)
inactive: Potency [1] > 92 µM | Potency [2] > 92 µM | Potency [3] > 92 µM | Potency [4] > 92 µM | Potency [5] > 92 µM | Potency [6] > 92 µM

Nc1cccc2c(N)cccc12
inactive: Potency [1] > 92 µM | Potency [2] > 92 µM | Potency [3] > 92 µM | Potency [4] > 92 µM | Potency [5] > 92 µM | Potency [6] > 92 µM

Cc1ccc(O)cc1
inactive: Potency [1] > 92 µM | Potency [2] > 92 µM | Potency [3] > 92 µM | Potency [4] > 92 µM | Potency [5] > 92 µM | Potency [6] > 92 µM

CCCC(=O)c1cc(O)c(O)cc1O
inactive: Potency [1] > 92 µM | Potency [3] > 92 µM | Potency [4] > 92 µM | Potency [5] > 92 µM
